Assay results reported in PubChem BioAssay (EPA / NIEHS).
Calls of active or inactive are those of the source. Rule for the calls: active = hit-call score of the fitted dose curve at least 0.9, where 1 is the maximum; inactive = score below 0.9.

Read-out: not listed separately
Experiment: BSK_CASM3C_Proliferation: Cell Proliferation Assessment in the BioMAP Diversity Plus: CASM3C Assay (AID 2283047);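 note: sulforhodamine B total protein stain as relative cell number at 560 nm; sub-confluent cells exposed 48 h before staining; fitted both ways against DMSO so gain or loss of cell number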
Conditions: primary human coronary artery smooth muscle cells

Question: With CCCCCCC(O)CCCCCCCCCCC(=O)OC (stereo not given) as the molecule, how does the outcome read?
Answer: inactive

Question: Which outcome does the source give for CCC(C)=NO here?
Answer: inactive

Question: Which outcome does the source give for Cc1cc(-n2nc3ccc(Cl)cc3n2)c(O)c(C(C)(C)C)c1 here?
Answer: inactive

Question: Which outcome does the source give for Oc1cccc2ccccc12 here?
Answer: inactive

Question: For CN(C)c1ccc(C(c2ccccc2)c2ccc(N(C)C)cc2)cc1, which AC50 is on record?
Answer: 9.42 µM (active)

Question: Which outcome does the source give for CC[N+](CC)(CC(=O)Nc1c(C)cccc1C)Cc1ccccc1 (tested in a mixture with another compound) here?
Answer: inactive

Read-out: Monokine induced gamma interferon (MIG), CXCL9 (gene 4283)
Experiment: BSK_CASM3C_MIG: BioMAP Diversity Plus: CASM3C Assay for Monokine induced gamma interferon (MIG) Biomarker Activity (AID 2283048);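 note: MIG protein level measured by ELISA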
Conditions: primary human coronary artery smooth muscle cells; actives raise or lower the signal

Question: With CCCCCCC(O)CCCCCCCCCCC(=O)OC (stereo not given) as the molecule, how does the outcome read?
Answer: inactive

Question: With CCC(C)=NO as the molecule, how does the outcome read?
Answer: inactive

Question: Which outcome does the source give for Cc1cc(-n2nc3ccc(Cl)cc3n2)c(O)c(C(C)(C)C)c1 here?
Answer: inactive

Question: With Oc1cccc2ccccc12 as the molecule, how does the outcome read?
Answer: inactive

Question: With CN(C)c1ccc(C(c2ccccc2)c2ccc(N(C)C)cc2)cc1 as the molecule, how does the outcome read?
Answer: inactive

Question: With CC[N+](CC)(CC(=O)Nc1c(C)cccc1C)Cc1ccccc1 (tested in a mixture with another compound) as the molecule, how does the outcome read?
Answer: inactive

Read-out: serum amyloid A (SAA), SAA1 (gene 6288)
Experiment: BSK_CASM3C_SAA: BioMAP Diversity Plus: CASM3C Assay for serum amyloid A (SAA) Biomarker Activity (AID 2283049);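 note: SAA protein level quantified by ELISA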
Conditions: primary human coronary artery smooth muscle cells; actives raise or lower the signal

Question: For CCCCCCC(O)CCCCCCCCCCC(=O)OC (stereo not given), which outcome is on record?
Answer: inactive

Question: Which outcome does the source give for CCC(C)=NO here?
Answer: inactive

Question: Which outcome does the source give for Cc1cc(-n2nc3ccc(Cl)cc3n2)c(O)c(C(C)(C)C)c1 here?
Answer: inactive

Question: Which outcome does the source give for Oc1cccc2ccccc12 here?
Answer: inactive

Question: With CN(C)c1ccc(C(c2ccccc2)c2ccc(N(C)C)cc2)cc1 as the molecule, how does the outcome read?
Answer: inactive

Question: Which outcome does the source give for CC[N+](CC)(CC(=O)Nc1c(C)cccc1C)Cc1ccccc1 (tested in a mixture with another compound) here?
Answer: inactive

Read-out: not listed separately
Experiment: BSK_CASM3C_SRB: Viability Assessment in the BioMAP Diversity Plus: CASM3C Assay (AID 2283050);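 note: total protein by SRB staining as cytotoxicity measure in parallel cultures; cells exposed to compound for 24 h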
Conditions: primary human coronary artery smooth muscle cells

Question: For CCCCCCC(O)CCCCCCCCCCC(=O)OC (stereo not given), which outcome is on record?
Answer: inactive

Question: Which outcome does the source give for CCC(C)=NO here?
Answer: inactive

Question: With Cc1cc(-n2nc3ccc(Cl)cc3n2)c(O)c(C(C)(C)C)c1 as the molecule, how does the outcome read?
Answer: inactive

Question: With Oc1cccc2ccccc12 as the molecule, how does the outcome read?
Answer: inactive

Question: Which outcome does the source give for CC[N+](CC)(CC(=O)Nc1c(C)cccc1C)Cc1ccccc1 (tested in a mixture with another compound) here?
Answer: inactive

Read-out: Thrombomodulin, THBD (gene 7056)
Experiment: BSK_CASM3C_Thrombomodulin: BioMAP Diversity Plus: CASM3C Assay for Thrombomodulin Biomarker Activity (AID 2283051);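 note: thrombomodulin protein level measured by ELISA 24 h after dosing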
Conditions: primary human coronary artery smooth muscle cells; actives raise or lower the signal

Question: For CCCCCCC(O)CCCCCCCCCCC(=O)OC (stereo not given), which outcome is on record?
Answer: inactive

Question: For CCC(C)=NO, which outcome is on record?
Answer: inactive

Question: Which outcome does the source give for Cc1cc(-n2nc3ccc(Cl)cc3n2)c(O)c(C(C)(C)C)c1 here?
Answer: inactive

Question: Which AC50 does the source give for Oc1cccc2ccccc12 here?
Answer: 5.22 µM (active)

Question: For CN(C)c1ccc(C(c2ccccc2)c2ccc(N(C)C)cc2)cc1, which AC50 is on record?
Answer: 1.26 µM (active)

Question: Which outcome does the source give for CC[N+](CC)(CC(=O)Nc1c(C)cccc1C)Cc1ccccc1 (tested in a mixture with another compound) here?
Answer: inactive

Read-out: Tissue Factor, F3 (gene 2152)
Experiment: BSK_CASM3C_TissueFactor: BioMAP Diversity Plus: CASM3C Assay for Tissue Factor Biomarker Activity (AID 2283052);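 note: cell surface tissue factor protein level read by ELISA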
Conditions: primary human coronary artery smooth muscle cells; actives raise or lower the signal

Question: Which outcome does the source give for CCCCCCC(O)CCCCCCCCCCC(=O)OC (stereo not given) here?
Answer: inactive

Question: With CCC(C)=NO as the molecule, how does the outcome read?
Answer: inactive

Question: Which outcome does the source give for Cc1cc(-n2nc3ccc(Cl)cc3n2)c(O)c(C(C)(C)C)c1 here?
Answer: inactive

Question: With Oc1cccc2ccccc12 as the molecule, how does the outcome read?
Answer: inactive

Question: Which AC50 does the source give for CN(C)c1ccc(C(c2ccccc2)c2ccc(N(C)C)cc2)cc1 here?
Answer: 7.33 µM (active)

Question: Which outcome does the source give for CC[N+](CC)(CC(=O)Nc1c(C)cccc1C)Cc1ccccc1 (tested in a mixture with another compound) here?
Answer: inactive

Read-out: Interferon-gamma inducible Protein 10 (IP10), CXCL10 (gene 3627)
Experiment: BSK_hDFCGF_IP10: BioMAP Diversity Plus: hDFCGF Assay for Interferon-gamma inducible Protein 10 (IP10) Biomarker Activity (AID 2283053)
Conditions: primary human foreskin fibroblasts; actives raise or lower the signal
Method in brief: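 ELISA read-out of IP-10 (CXCL10) from primary human skin fibroblasts, 24 h after compound addition. Gain or loss of signal versus DMSO baseline, bidirectional curve fitting.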

Question: For CCCCCCC(O)CCCCCCCCCCC(=O)OC (stereo not given), which outcome is on record?
Answer: inactive

Question: For CCC(C)=NO, which outcome is on record?
Answer: inactive

Question: For Cc1cc(-n2nc3ccc(Cl)cc3n2)c(O)c(C(C)(C)C)c1, which outcome is on record?
Answer: inactive

Question: With Oc1cccc2ccccc12 as the molecule, how does the outcome read?
Answer: inactive

Question: Which outcome does the source give for CN(C)c1ccc(C(c2ccccc2)c2ccc(N(C)C)cc2)cc1 here?
Answer: inactive

Question: Which outcome does the source give for CC[N+](CC)(CC(=O)Nc1c(C)cccc1C)Cc1ccccc1 (tested in a mixture with another compound) here?
Answer: inactive

Read-out: Urokinase-type plasminogen activator receptor (uPAR), PLAUR (gene 5329)
Experiment: BSK_CASM3C_uPAR: BioMAP Diversity Plus: CASM3C Assay for Urokinase-type plasminogen activator receptor (uPAR) Biomarker Activity (AID 2283054);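 note: cell-surface uPAR protein level quantified by ELISA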
Conditions: primary human coronary artery smooth muscle cells; actives raise or lower the signal

Question: Which outcome does the source give for CCCCCCC(O)CCCCCCCCCCC(=O)OC (stereo not given) here?
Answer: inactive

Question: For CCC(C)=NO, which outcome is on record?
Answer: inactive

Question: With Cc1cc(-n2nc3ccc(Cl)cc3n2)c(O)c(C(C)(C)C)c1 as the molecule, how does the outcome read?
Answer: inactive

Question: For Oc1cccc2ccccc12, which outcome is on record?
Answer: inactive

Question: Which outcome does the source give for CN(C)c1ccc(C(c2ccccc2)c2ccc(N(C)C)cc2)cc1 here?
Answer: inactive

Question: For CC[N+](CC)(CC(=O)Nc1c(C)cccc1C)Cc1ccccc1 (tested in a mixture with another compound), which outcome is on record?
Answer: inactive

Read-out: Vascular cell adhesion molecule 1 (VCAM1), VCAM1 (gene 7412)
Experiment: BSK_CASM3C_VCAM1: BioMAP Diversity Plus: CASM3C Assay for Vascular cell adhesion molecule 1 (VCAM1) Biomarker Activity (AID 2283055);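 note: VCAM-1 protein level quantified by ELISA on the cells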
Conditions: primary human coronary artery smooth muscle cells; actives raise or lower the signal

Question: For CCCCCCC(O)CCCCCCCCCCC(=O)OC (stereo not given), which outcome is on record?
Answer: inactive

Question: With CCC(C)=NO as the molecule, how does the outcome read?
Answer: inactive

Question: For Cc1cc(-n2nc3ccc(Cl)cc3n2)c(O)c(C(C)(C)C)c1, which outcome is on record?
Answer: inactive

Question: With Oc1cccc2ccccc12 as the molecule, how does the outcome read?
Answer: inactive

Question: For CN(C)c1ccc(C(c2ccccc2)c2ccc(N(C)C)cc2)cc1, which outcome is on record?
Answer: inactive

Question: With CC[N+](CC)(CC(=O)Nc1c(C)cccc1C)Cc1ccccc1 (tested in a mixture with another compound) as the molecule, how does the outcome read?
Answer: inactive

Read-out: Collagen III, COL3A1 (gene 1281)
Experiment: BSK_hDFCGF_CollagenIII: BioMAP Diversity Plus: hDFCGF Assay for Collagen III Biomarker Activity (AID 2283056)
Conditions: primary human foreskin fibroblasts; actives raise or lower the signal
Method in brief: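 ELISA read-out of collagen III from human skin fibroblast cultures sampled 24 h post-dosing. Values were derived by bidirectional fitting relative to the DMSO vehicle control.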

Question: With CCCCCCC(O)CCCCCCCCCCC(=O)OC (stereo not given) as the molecule, how does the outcome read?
Answer: inactive

Question: For CCC(C)=NO, which outcome is on record?
Answer: inactive

Question: Which outcome does the source give for Cc1cc(-n2nc3ccc(Cl)cc3n2)c(O)c(C(C)(C)C)c1 here?
Answer: inactive

Question: Which outcome does the source give for Oc1cccc2ccccc12 here?
Answer: inactive

Question: With CN(C)c1ccc(C(c2ccccc2)c2ccc(N(C)C)cc2)cc1 as the molecule, how does the AC50 read?
Answer: 10.7 µM (active)

Question: Which outcome does the source give for CC[N+](CC)(CC(=O)Nc1c(C)cccc1C)Cc1ccccc1 (tested in a mixture with another compound) here?
Answer: inactive

Read-out: Epidermal growth factor receptor (EGFR), EGFR (gene 1956)
Experiment: BSK_hDFCGF_EGFR: BioMAP Diversity Plus: hDFCGF Assay for Epidermal growth factor receptor (EGFR) Biomarker Activity (AID 2283057)
Conditions: primary human foreskin fibroblasts; actives raise or lower the signal
Method in brief: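 ELISA readout of EGFR on human dermal fibroblasts (primary foreskin cells), 24 h post-dosing; bidirectional curve fit vs DMSO baseline, gain or loss of signal scored.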

Question: Which outcome does the source give for CCCCCCC(O)CCCCCCCCCCC(=O)OC (stereo not given) here?
Answer: inactive

Question: For CCC(C)=NO, which outcome is on record?
Answer: inactive

Question: With Cc1cc(-n2nc3ccc(Cl)cc3n2)c(O)c(C(C)(C)C)c1 as the molecule, how does the outcome read?
Answer: inactive

Question: With Oc1cccc2ccccc12 as the molecule, how does the outcome read?
Answer: inactive

Question: With CN(C)c1ccc(C(c2ccccc2)c2ccc(N(C)C)cc2)cc1 as the molecule, how does the outcome read?
Answer: inactive

Question: Which outcome does the source give for CC[N+](CC)(CC(=O)Nc1c(C)cccc1C)Cc1ccccc1 (tested in a mixture with another compound) here?
Answer: inactive
